# Bioassay records as filed in PubChem.
# Rows were chosen to be rich in hits. Some 1.8% of all compounds tested hit in one or more screens of this group.
# HTR2A ag: mouse HTR2A agonism via beta-arrestin recruitment. P35363. CHO-K1 mHTR2A beta-arrestin complementation, luminescence; percent of 30 µM serotonin response. activation, % at 7.6 µM. actives 0.66% (n = 360,000). AID 624169;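 active means activation above a run cutoff, the mean activation of all tested compounds plus 3 SD, cut at about 14% in these data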;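 further: 0% = plate median of compound wells and 100% = 30 µM serotonin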
# Target sequence (P35363 whole entry, looked up): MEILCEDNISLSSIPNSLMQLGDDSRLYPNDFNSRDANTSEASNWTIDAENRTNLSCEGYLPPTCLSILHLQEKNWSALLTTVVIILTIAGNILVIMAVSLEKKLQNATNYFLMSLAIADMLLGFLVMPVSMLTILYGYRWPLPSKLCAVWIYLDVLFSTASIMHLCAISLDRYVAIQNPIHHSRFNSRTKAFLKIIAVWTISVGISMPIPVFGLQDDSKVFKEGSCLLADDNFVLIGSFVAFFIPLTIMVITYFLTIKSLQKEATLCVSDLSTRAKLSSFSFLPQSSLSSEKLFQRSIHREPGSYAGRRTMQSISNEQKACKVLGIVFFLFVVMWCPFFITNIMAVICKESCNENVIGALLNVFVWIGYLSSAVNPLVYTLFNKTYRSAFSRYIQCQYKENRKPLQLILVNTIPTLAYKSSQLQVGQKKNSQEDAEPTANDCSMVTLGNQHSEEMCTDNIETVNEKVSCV
# GC-B act: GC-B (human) receptor activation; actives 0.11% (n = 370,000); HEK293-GC-B cells, CNP EC30, cGMP TR-FRET; 0% at EC30 CNP, 100% saturating CNP; AID 1920062; activation, % at 10 µM;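 active means activation at 10 µM reaching about 35% in either raw or pattern-adjusted values, limit read from the data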
# MsrA act: bovine methionine sulfoxide reductase A activation | purified bovine MsrA, absorbance read-out | activation, % at 10.6 µM | actives 0.3% (n = 360,000) | AID 602163; in the data active means activation above about 7.5%;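 further: 0% = vehicle and 100% = reference activator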
# GC-A act: GC-A (human) enzyme activation. HEK293 GC-A cells, cGMP TR-FRET, EC30 ANP; 0% at EC30 ANP, 100% saturating ANP. actives 0.14% (n = 370,000). activation, % at 10 µM. AID 1671463; in the data active means activation above about 40%
# MsrA inh: inhibitors of bovine MsrA; purified bovine MsrA, absorbance read-out; inhibition, % at 15.5 µM; actives 0.75% (n = 360,000); AID 651718;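 further: 0% = vehicle wells with enzyme and 100% = reference inhibitor wells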
# MsrA inh confirm: bovine MsrA inhibition, confirmed; shares compounds with MsrA inh; purified bovine MsrA, absorbance read-out; inhibition, % at 15.5 µM; actives 41% (n = 2,300);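 further: coupled to thioredoxin reductase with NADPH and selenocystamine and DMSO as substrate; 0% = vehicle only and 100% = full effect of reference inhibitor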
# Active calls of the source: *; nt = no result shown. Unless noted, no stated cut-off is given here; in the data, active means inhibition above about 4.5%; inactive means the rest.
SMILES,HTR2A ag,GC-B act,MsrA act,GC-A act,MsrA inh,MsrA inh confirm
O=C(/C=C/c1ccc(O)c(O)c1)NC(=O)c1ccccc1O,5.0,-2.9,-6.5,-1.7,6.3*,4.0
COC(=O)C1CCCN(C(=O)C2CCN(S(=O)(=O)c3ccccc3[N+](=O)[O-])CC2)C1 (stereo not given),nt,-1.0,nt,-0.5,nt,nt
Nc1nnc(CC(=O)N/N=C/c2ccc(-c3ccccc3)o2)s1,5.1,-4.3,-5.2,-3.7,6.6*,7.9*
O=C(OCc1ccccc1)N1CCC2CC1c1c(Cl)cccc12 (stereo not given),1.2,-1.5,0.2,-1.7,5.6*,-0.4
COc1ccc(/C=N/NC(=O)c2cccc(NC(=O)c3ccccc3Cl)c2)c(OC)c1,0.2,1.6,-15.2,-1.6,5.3*,2.3
COc1ccc(/C=C2/C(=O)ON=C2C)cc1Br,0.2,14.7,-1.6,31.7,-0.3,nt
Cc1cc(C(O)c2ncc(-c3ccccc3F)[nH]2)ccc1F (stereo not given),3.7,2.2,-0.7,3.4,-0.1,nt
COc1ccc(-n2c(SCC(=O)Nc3cc(C)on3)nc3ccccc3c2=O)cc1Cl,4.5,-3.1,-15.1,13.9,0.7,nt
N#C[C@H](N)[C@H]1O[C@@H](n2ccc(=O)[nH]c2=O)[C@H](O)[C@@H]1O,nt,1.1,nt,0.4,1.1,nt
Cc1cc(C)nc(NC(=O)c2cnc3sccn3c2=O)n1,0.4,1.7,-5.4,0.0,5.5*,4.7*
O=C(NNC(=O)C1CC1)c1cc2cc3ccccc3nc2s1,1.6,-10.2,-4.1,-3.2,4.9*,1.8
COC(=O)C1=C(C)N(Cc2cccc(C(F)(F)F)c2)C(=NCC2CC2)NC1c1ccccc1 (stereo not given),nt,-11.5,nt,-21.6,-0.9,nt
O=[N+]([O-])c1c(Nc2ccccc2O)ccc2nonc12,-3.5,-3.1,-3.5,-9.2,0.2,nt
O=C(N/N=C/c1ccc[nH]1)c1ccc2c(c1)OCO2,-1.2,-0.1,-2.7,3.1,5.1*,4.0
Cc1cc2c(cc1C)NC(c1cccnc1)C1=C(CC(C)(C)CC1=O)N2 (stereo not given),3.9,-8.7,-6.2,-0.8,3.9,nt
O=C1c2ccc3c4c(ccc(c24)C(=O)N1NC(=O)C(F)(F)F)CC3,2.7,-2.0,-2.4,-1.2,1.8,nt
C=CCOC(=O)N1CCN(C(=O)c2ccc3c(c2)nc(C)n3C2CCCC2)CC1,nt,0.1,nt,0.2,nt,nt
CC(=O)CC[C@@H]1CC[C@]2(CCCN(C(=O)c3ccccc3)C2)O1,nt,-9.1,nt,-2.7,nt,nt
COC(=O)[C@]12C[C@H](CC(=O)N3CCSCC3)C(=O)N(CCc3ccc(OC)c(OC)c3)C1=C[C@H](C(C)(C)C)O[C@@H]2C,nt,2.1,nt,-3.9,nt,nt
Cn1cccc1/C=N/NC(N)=S,-2.8,3.2,-1.5,0.5,7.4*,4.3
O=C(C1CCCN1S(=O)(=O)c1ccc([N+](=O)[O-])cc1)N1CCN(c2ccccc2)CC1 (stereo not given),nt,-1.7,nt,-1.5,nt,nt
CC(Nc1cc(N2CCN(S(C)(=O)=O)CC2)ccc1[N+](=O)[O-])c1ccccc1 (stereo not given),-1.2,-8.2,-3.3,-2.9,24.2*,19.7*
C=CCN1C(=O)C(CC(=O)O)S/C1=N/N=C/c1ccc(N(CC)CC)cc1 (stereo not given),-1.2,-1.7,-3.0,0.3,5.0*,3.0
O=S1(=O)N=C(N/N=C/C=C/c2ccccc2)c2ccccc21,-3.1,4.6,-8.1,0.8,6.8*,6.2*
COc1ccccc1CNC(=O)C1CCN(S(=O)(=O)N2CCCCC2)CC1,3.9,-0.8,-10.1,0.8,2.3,nt
SMILES,HTR2A ag,GC-B act,MsrA act,GC-A act,MsrA inh,MsrA inh confirm
CC(=O)N1CCN(c2cc(-c3ccco3)nc3cc(-c4ccccc4)nn23)CC1,nt,1.8,nt,-2.1,nt,nt
N#Cc1c(SCC(=O)Nc2nccs2)sc2c(O)cc(=O)[nH]c12,-0.7,-7.5,-5.2,-1.5,4.9*,2.1
CNS(=O)(=O)c1cccc(C(=O)OCCCOC(=O)c2cccc(S(=O)(=O)NC)c2)c1,-2.2,-1.1,-1.9,1.1,-0.1,nt
COc1ccc(S[C@]2(C(=O)N(C)C)CC(=O)N(C(=O)C3CC3)[C@@H]2c2ccc(OC)cc2)cc1,nt,-9.5,nt,-7.0,nt,nt
CCN(CC)c1ccc(C=Nc2ccc(C#N)cc2)c(O)c1,-1.3,5.0,-13.7,3.5,7.6*,5.6*
Cc1ccc(C(=O)NNC(=S)NC(=O)COc2ccccc2)cc1,-1.4,2.2,7.6,1.3,0.2,nt
Nc1ccc(-c2nc3ncccc3o2)c(O)c1,1.1,0.1,-7.2,-2.3,9.8*,7.2*
CCC(=O)N[C@@H]1C[C@@H]2O[C@@H](CO)CC[C@@H]2O[C@@H]1CCc1ccc(-c2cccc(OC)c2)cc1,nt,-4.6,nt,-2.6,nt,nt
COc1ccc(NC(=O)CN(C)C(=O)/C=C/c2cn(-c3ccccc3)nc2-c2ccc(C)cc2)cc1,-0.9,-7.2,-3.7,-2.5,4.9*,3.1
CC1CCCCC1NC(=O)COC(=O)c1ccccn1 (stereo not given),-1.4,4.8,-3.6,-1.0,-0.3,nt
CC1CCN(c2ccc(C(=O)Nc3ccc4c(c3)OCO4)cc2[N+](=O)[O-])CC1,-5.4,0.4,-2.2,2.8,2.4,nt
O=C(N/N=C/c1ccc(N2CCOCC2)cc1)c1ccc(O)cc1,-5.6,-6.4,-6.2,-2.0,5.6*,4.8*
O=C(N/N=C/c1ccc2c(c1)OCO2)c1ccc2c(c1)OCO2,-3.5,-1.6,-4.6,0.4,4.7*,3.6
COc1ccc(C(=O)CSc2nnc(-c3cccnc3)n2-c2ccccc2)cc1,nt,-1.6,nt,-5.5,nt,nt
CCCCCCCCN1C(=O)[C@@H](CC(=O)N2CCN(C(=O)OCC)CC2)C[C@@]2(C(=O)OC)C1=C[C@H](C(C)C)O[C@@H]2C1CC1,nt,-2.2,nt,-0.2,nt,nt
CN(CCO)C1CN(Cc2cn(Cc3ccccc3F)nn2)S(=O)(=O)C1 (stereo not given),nt,0.3,nt,-1.3,nt,nt
N#C/C(=C(/O)COC(=O)c1cccnc1Cl)c1nc2ccccc2[nH]1,0.6,-2.2,-2.1,-1.9,4.7*,1.4
O=C(COc1ccccc1[N+](=O)[O-])Nc1cccc(Cl)c1N1CCOCC1,5.4,-2.4,-3.2,-2.2,5.9*,1.9
NC(=S)N/N=C/c1ccc(/C=N/NC(N)=S)cc1,5.1,1.8,-5.2,-0.7,10.0*,9.0*
CN(C)C(/C=C/Nc1ccccc1F)=C(C#N)C#N,-3.8,3.2,-2.2,3.2,1.1,nt
CN(C)c1ccc(NC(=O)NC2CCCCN(Cc3cccc(Cl)c3)C2=O)cc1 (stereo not given),nt,-3.5,nt,4.3,nt,nt
Nc1ccc2cc3ccc(N)cc3nc2c1,nt,-21.2,nt,-33.8,nt,nt
O=C(O)c1cccc2c1-c1c(cccc1[N+](=O)[O-])C2,8.2,-2.3,-2.7,0.8,5.9*,2.9
COC(=O)c1ccc(S(=O)(=O)N2CCCN(Cc3cccc(Br)c3F)CC2)n1C,-5.5,1.1,-1.5,-3.3,14.5*,11.4*
